Compound activity: PubChem BioAssay, several laboratories
This is a sample that favours compounds with a hit; in the whole collection about 27% have one here.
CYP2C9 activ: increases human cytochrome P450 2C9 activity; P11712; recombinant CYP2C9, luciferin-H conversion, luminescence; hits give high values; factor 1 = untreated enzyme, 0 = blocked; activation factor at 5 µM; 1.4% of 96,000 active;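 active = activation factor of 2 or more for CYP2C9 at a 5 µM dose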;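 also: 0 = sulfaphenazole-blocked wells and 1 = vehicle-only wells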
Target sequence (P11712 whole entry, looked up): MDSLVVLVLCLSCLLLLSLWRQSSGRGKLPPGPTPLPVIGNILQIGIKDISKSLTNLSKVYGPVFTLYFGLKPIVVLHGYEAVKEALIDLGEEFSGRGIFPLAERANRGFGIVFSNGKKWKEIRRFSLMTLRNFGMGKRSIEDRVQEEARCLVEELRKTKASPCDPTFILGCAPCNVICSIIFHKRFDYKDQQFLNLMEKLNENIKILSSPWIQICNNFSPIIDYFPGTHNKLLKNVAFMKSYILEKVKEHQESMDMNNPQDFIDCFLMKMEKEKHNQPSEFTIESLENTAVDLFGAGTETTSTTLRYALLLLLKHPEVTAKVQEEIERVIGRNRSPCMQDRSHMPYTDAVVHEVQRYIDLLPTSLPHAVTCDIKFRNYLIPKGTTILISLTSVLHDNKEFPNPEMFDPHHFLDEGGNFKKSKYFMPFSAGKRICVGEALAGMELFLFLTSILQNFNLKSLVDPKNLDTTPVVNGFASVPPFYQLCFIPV
EphB4 ephrin blk: antagonists of human EphB4-ephrin-B2 interaction; P54760; EphB4 LBD / TNYL-RAW-Alexa532 peptide, fluorescence polarization; inhibition, % at 7 µM; 0.15% of 97,000 active; AID 720;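 active = inhibition above the screen-wide mean inhibition plus 3 SD, cut at about 15% in these data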;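 also: 0% = DMSO wells and 100% = excess unlabeled TNYL-RAW peptide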
CYP2C9 inh: inhibitors of human CYP2C9; P11712; CYP2C9 Supersomes, luciferin-H conversion, luminescence; inhibition, % at 5 µM; 20% of 96,000 active; AID 777;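 active = blocking of liver enzyme CYP2C9 beyond about 50% at 5 µM, limit read from the data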
CYP2C19 activ: cytochrome P450 2C19 (human) activation | P33261 | recombinant CYP2C19, luciferin-H EGE luminescence; hits give high values; 0 = fully inhibited enzyme, 1 = untreated enzyme | activation factor at 5 µM | 96,000 tested, under 10 active | AID 1025;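 active = activation factor of at least 2 at 5 µM in the primary screen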;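 also: 0 = wells with 2.5 mM tranylcypromine and 1 = vehicle-only wells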
CYP2C19 inh: blocks human cytochrome P450 2C19; 21% of 96,000 active; inhibition, % at 5 µM; P33261; CYP2C19 Supersomes, luciferin-H EGE luminescence, 30 min;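 active = CYP2C19 inhibition above a set limit at 5 µM in the primary screen, cut at about 50% in these data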;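 also: plate controls were negative control wells for no effect and 2.5 mM tranylcypromine positive control for full effect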
* hit, by the source's call.

How did CN1CCN(c2ncnc3c2sc2nc(N4CCOCC4)c4c(c23)CCC4)CC1 do in these assays?
EphB4 ephrin blk: -6.3

How did COc1ccc(-c2cc(OC(=O)c3ccc(F)cc3)c3c(C)oc(C)c3c(=O)c2)cc1 do in these assays?
CYP2C9 activ: 0.4; EphB4 ephrin blk: -4.9; CYP2C9 inh: 55.9*; CYP2C19 activ: 1; CYP2C19 inh: -0.5

Results for O=C(Nc1nc2n(n1)C(c1ccc(Cl)cc1)CC(c1ccc(Cl)cc1)N2)c1ccco1 (configuration not stated) ?
CYP2C9 activ: 0.2; EphB4 ephrin blk: 20.7*; CYP2C9 inh: 82.1*; CYP2C19 activ: 0.3; CYP2C19 inh: 71.1*

Results for COc1ccc(Nc2ncccc2C(=O)NCc2ccccc2)cc1 ?
CYP2C9 activ: 0.2; EphB4 ephrin blk: 3.0; CYP2C9 inh: 78.9*; CYP2C19 activ: 0.2; CYP2C19 inh: 84.5*

What do the screens show for `COCCCNC(=O)CCn1c(=O)c2ccccc2n(CC(=O)Nc2ccc(C)cc2C)c1=O`?
CYP2C9 activ: 0.3; EphB4 ephrin blk: -2.4; CYP2C9 inh: 66.8*; CYP2C19 activ: 0.2; CYP2C19 inh: 78.0*

Results for CCC(=O)Nc1nnc(-c2ccncc2)s1 ?
CYP2C9 activ: 0.6; EphB4 ephrin blk: 8.9; CYP2C9 inh: 38.0; CYP2C19 activ: 0.2; CYP2C19 inh: 75.3*

Results for COc1cc2c(cc1OC)C1(Nc3c-2c(C)nn3-c2ccccc2)C(=O)Nc2ccccc21 (configuration not stated) ?
CYP2C9 activ: 0.3; EphB4 ephrin blk: -1.8; CYP2C9 inh: 65.7*; CYP2C19 activ: 0.9; CYP2C19 inh: 10.6

What do the screens show for `COc1ccccc1CNC(=O)C(C)NS(=O)(=O)c1ccc(C)cc1` (configuration not stated)?
CYP2C9 activ: 2.1*; EphB4 ephrin blk: -2.4; CYP2C9 inh: -108.0; CYP2C19 activ: 0.8; CYP2C19 inh: 20.3

What do the screens show for `O=C(Nc1c(F)cc(F)cc1Br)c1cccnc1`?
CYP2C9 activ: 1; EphB4 ephrin blk: 1.9; CYP2C9 inh: -4.4; CYP2C19 activ: 1; CYP2C19 inh: 4.4

How did C=CCN1C(=Nc2ccccc2)SC/C1=C\C(=O)OC do in these assays?
CYP2C9 activ: 1; EphB4 ephrin blk: -2.6; CYP2C9 inh: -3.6; CYP2C19 activ: 0.7; CYP2C19 inh: 30.9

What do the screens show for `Cc1nc(NC(=O)c2csc3ccccc23)sc1C`?
CYP2C9 activ: 1; CYP2C9 inh: -4.1; CYP2C19 activ: 1.1; CYP2C19 inh: -5.9

Results for CCc1cccc(CC)c1NC(=O)c1cccc(NC(=O)c2ccccc2)c1 ?
CYP2C9 activ: 0.3; EphB4 ephrin blk: 0.1; CYP2C9 inh: 73.9*; CYP2C19 activ: 0.9; CYP2C19 inh: 10.0

What do the screens show for `CC(SCc1ccccc1)C(=O)NC1CCCC1` (configuration not stated)?
CYP2C9 activ: 0.3; EphB4 ephrin blk: -6.7; CYP2C9 inh: 74.2*; CYP2C19 activ: 0.2; CYP2C19 inh: 83.0*

Results for S=C1NC(c2ccccc2)=NCN1c1ccccc1 ?
CYP2C9 activ: 0.4; EphB4 ephrin blk: 1.6; CYP2C9 inh: 64.6*; CYP2C19 activ: 0.1; CYP2C19 inh: 94.7*

Results for Oc1oc(-c2ccccc2)nc1C=Nc1ccccc1 ?
CYP2C9 activ: 0.5; EphB4 ephrin blk: 2.9; CYP2C9 inh: 47.7; CYP2C19 activ: 0.6; CYP2C19 inh: 42.2

What do the screens show for `COc1ccc(Cc2nnc(SCC(=O)c3ccc(OC)cc3)o2)cc1`?
CYP2C9 activ: 0.8; EphB4 ephrin blk: -2.4; CYP2C9 inh: 19.2; CYP2C19 activ: 0.7; CYP2C19 inh: 34.9

What do the screens show for `C=C(C)CC(NCc1ccco1)c1ccc(OC)cc1` (configuration not stated)?
CYP2C9 activ: 0.9; EphB4 ephrin blk: 0.7; CYP2C9 inh: 6.5; CYP2C19 activ: 0.8; CYP2C19 inh: 24.1

Results for c1ccc(CCCNc2ncccn2)cc1 ?
EphB4 ephrin blk: 1.1

How did COc1ccc(OC)c(Nc2cc(-c3ccccc3)nc(N)n2)c1 do in these assays?
CYP2C9 activ: 0.2; EphB4 ephrin blk: -2.7; CYP2C9 inh: 78.7*; CYP2C19 activ: 0.2; CYP2C19 inh: 79.7*

Results for COc1cc(C2c3c(oc4ccccc4c3=O)C(=O)N2Cc2cccnc2)cc(OC)c1OC (configuration not stated) ?
CYP2C9 activ: 1.1; EphB4 ephrin blk: -4.9; CYP2C9 inh: -7.7; CYP2C19 activ: 1; CYP2C19 inh: -1.7

Results for CN(CCCC(=O)Nc1ccncc1)S(=O)(=O)c1ccc(Cl)cc1 ?
CYP2C9 activ: 0; EphB4 ephrin blk: 6.3; CYP2C9 inh: 98.7*; CYP2C19 activ: 0; CYP2C19 inh: 98.2*

How did N#CCCSCc1ccc2oc(C(=O)O)cc2c1 do in these assays?
CYP2C9 activ: 1; EphB4 ephrin blk: 2.8; CYP2C9 inh: 0.6; CYP2C19 activ: 0.9; CYP2C19 inh: 8.3

Results for CCCC(=O)Nc1ccc(Cl)c(NC(=O)c2cccnc2)c1 ?
CYP2C9 activ: 0.9; EphB4 ephrin blk: 1.4; CYP2C9 inh: 6.7; CYP2C19 activ: 1; CYP2C19 inh: 4.6

How did CC(NC(=O)C1CCCN(S(=O)(=O)c2cccs2)C1)c1ccccc1 (configuration not stated) do in these assays?
CYP2C9 activ: 0; EphB4 ephrin blk: 0.1; CYP2C9 inh: 95.2*; CYP2C19 activ: 0.4; CYP2C19 inh: 58.8*

What do the screens show for `CCCCN(C(=O)NC(=O)Nc1cc(C)ccc1C)S(C)(=O)=O`?
CYP2C9 activ: 0.4; EphB4 ephrin blk: 4.3; CYP2C9 inh: 55.8*; CYP2C19 activ: 0.7; CYP2C19 inh: 34.9

What do the screens show for `Cc1ccc(OCc2nc(-c3ccccc3)no2)c(C)c1`?
CYP2C9 activ: 0.4; EphB4 ephrin blk: -3.7; CYP2C9 inh: 58.6*; CYP2C19 activ: 0.3; CYP2C19 inh: 72.3*

How did CCCc1cc(=O)[nH]c(SCC(=O)Nc2ccccc2C#N)n1 do in these assays?
CYP2C9 activ: 1.3; EphB4 ephrin blk: -1.5; CYP2C9 inh: -28.6; CYP2C19 activ: 1; CYP2C19 inh: 2.5

How did O=C(Nc1ccc2nc(-c3ccccn3)[nH]c2c1)C1CCCCC1 do in these assays?
CYP2C9 activ: 0.6; EphB4 ephrin blk: 8.0; CYP2C9 inh: 43.5; CYP2C19 activ: 0.6; CYP2C19 inh: 36.2

How did CCCc1nn(C(=O)c2ccccc2)c2c1C(=O)CC(C)(C)C2 do in these assays?
CYP2C9 activ: 0.7; EphB4 ephrin blk: -5.9; CYP2C9 inh: 31.4; CYP2C19 activ: 0.8; CYP2C19 inh: 23.0

What do the screens show for `Clc1ccccc1-c1nnc2sc(C3COc4ccccc4O3)nn12` (configuration not stated)?
CYP2C9 activ: 0.1; EphB4 ephrin blk: 2.7; CYP2C9 inh: 87.2*; CYP2C19 activ: 0.1; CYP2C19 inh: 86.1*

Results for CCOc1ccc(N(CC(=O)Nc2ccc3c(c2)OCCO3)S(=O)(=O)c2c(C)noc2C)cc1 ?
CYP2C9 activ: 0.9; EphB4 ephrin blk: 3.4; CYP2C9 inh: 7.7; CYP2C19 activ: 1; CYP2C19 inh: 0.0

How did C=CCc1c(C)nc(SCc2nc3ccccc3c(=O)[nH]2)[nH]c1=O do in these assays?
CYP2C9 activ: 0.3; EphB4 ephrin blk: 3.5; CYP2C9 inh: 66.7*; CYP2C19 activ: 0.8; CYP2C19 inh: 15.5

What do the screens show for `CCOCCCNC(=O)C(NC(=O)c1cnccn1)c1ccc(OC)cc1` (configuration not stated)?
CYP2C9 activ: 0.8; EphB4 ephrin blk: 8.3; CYP2C9 inh: 15.2; CYP2C19 activ: 0.7; CYP2C19 inh: 32.5
